From ChEMBL document CHEMBL3988442, “University of Dundee, Small-Polar-MMV Screening Library” (2021) come the findings set out here.

Hit rate of the full screen: of about 67,000 compounds, about 300 (0.45%) showed an effect of 50% or more. Only a selection was taken, and strong results are over-represented in it overall.

This assay deals with Polyketide synthase Pks13 (Mycobacterium tuberculosis (strain ATCC 25618 / H37Rv)) (UniProt I6X8D2). The assay can be described thus: Mycobacterium tuberculosis Polyketide synthase 13 Thioesterase (PKS13). The assay is classed as functional. Also noted: scale not given: in the data most compounds retested in dose-response had high values. The settings on record: 30 µM.
Chain of Polyketide synthase Pks13 (Mycobacterium tuberculosis (strain ATCC 25618 / H37Rv)) (I6X8D2 whole entry): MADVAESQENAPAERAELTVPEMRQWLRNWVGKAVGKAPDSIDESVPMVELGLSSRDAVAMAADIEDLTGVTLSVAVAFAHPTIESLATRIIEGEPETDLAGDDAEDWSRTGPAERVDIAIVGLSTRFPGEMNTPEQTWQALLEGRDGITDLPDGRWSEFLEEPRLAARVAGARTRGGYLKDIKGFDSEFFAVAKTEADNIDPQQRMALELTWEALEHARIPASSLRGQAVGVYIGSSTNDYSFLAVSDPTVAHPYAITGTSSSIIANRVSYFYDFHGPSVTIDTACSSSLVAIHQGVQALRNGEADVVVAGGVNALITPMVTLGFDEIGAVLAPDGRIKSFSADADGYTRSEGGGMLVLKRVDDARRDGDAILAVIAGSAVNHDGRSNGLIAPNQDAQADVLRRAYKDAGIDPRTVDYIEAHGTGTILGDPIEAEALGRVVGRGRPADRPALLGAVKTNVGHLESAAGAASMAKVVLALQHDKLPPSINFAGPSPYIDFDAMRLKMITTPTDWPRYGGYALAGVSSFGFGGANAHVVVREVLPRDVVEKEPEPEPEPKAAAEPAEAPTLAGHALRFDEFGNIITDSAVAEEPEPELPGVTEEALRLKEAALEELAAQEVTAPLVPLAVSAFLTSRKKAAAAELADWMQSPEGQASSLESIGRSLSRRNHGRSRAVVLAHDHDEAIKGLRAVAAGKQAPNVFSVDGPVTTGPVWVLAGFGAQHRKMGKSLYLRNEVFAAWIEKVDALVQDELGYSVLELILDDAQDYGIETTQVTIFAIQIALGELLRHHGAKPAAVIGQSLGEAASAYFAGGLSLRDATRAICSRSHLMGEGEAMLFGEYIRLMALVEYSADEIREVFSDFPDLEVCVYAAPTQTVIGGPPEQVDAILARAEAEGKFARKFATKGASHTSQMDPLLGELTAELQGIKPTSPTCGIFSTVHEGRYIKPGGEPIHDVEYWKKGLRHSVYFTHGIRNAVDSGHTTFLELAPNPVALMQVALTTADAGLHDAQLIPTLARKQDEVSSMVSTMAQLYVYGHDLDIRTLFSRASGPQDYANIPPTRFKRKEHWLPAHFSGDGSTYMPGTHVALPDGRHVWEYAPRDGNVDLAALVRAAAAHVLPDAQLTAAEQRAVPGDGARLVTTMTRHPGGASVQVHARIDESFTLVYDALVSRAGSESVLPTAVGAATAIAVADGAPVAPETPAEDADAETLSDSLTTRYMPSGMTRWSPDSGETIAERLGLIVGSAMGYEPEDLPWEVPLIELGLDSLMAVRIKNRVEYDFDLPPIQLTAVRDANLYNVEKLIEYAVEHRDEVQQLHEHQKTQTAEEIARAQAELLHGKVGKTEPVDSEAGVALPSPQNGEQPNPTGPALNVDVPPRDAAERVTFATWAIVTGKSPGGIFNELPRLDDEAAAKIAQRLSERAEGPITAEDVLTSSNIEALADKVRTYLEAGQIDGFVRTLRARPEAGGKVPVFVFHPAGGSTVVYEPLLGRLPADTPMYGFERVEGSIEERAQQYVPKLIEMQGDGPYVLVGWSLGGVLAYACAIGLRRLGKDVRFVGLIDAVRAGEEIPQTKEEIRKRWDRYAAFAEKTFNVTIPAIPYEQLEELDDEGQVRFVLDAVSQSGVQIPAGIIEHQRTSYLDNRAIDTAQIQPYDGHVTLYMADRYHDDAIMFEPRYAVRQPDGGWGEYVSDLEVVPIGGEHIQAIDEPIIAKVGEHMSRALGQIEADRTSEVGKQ
Consider `Cn1ccnc1CN1CCN(Cc2ccncc2)[C@@H]2CS(=O)(=O)C[C@@H]21`, for which the Percent Effect amounted to -14%.

Turning to `O=C1O[C@@H]2CN(c3ccccn3)C[C@@H]2N1CCCc1ccc(F)cc1`, the Percent Effect is -15.8%.

In the case of `Cc1nc(CN2C[C@@H]3CN(C(=O)c4ccco4)C[C@@H]3C2=O)cs1`, the Percent Effect was -4.47%.

Take `N#Cc1cnn(-c2ccc(C(=O)N(C3CCCCC3)C3CC3)cc2)c1N`: the Percent Effect is -18%.

Turning to `Cc1cnc(N2CCN(C)CC2)nc1-c1ccnn1C`, the Percent Effect is 4.24%.

In the case of `CCc1nc(C)c(C(=O)N2C[C@H]3CC[C@@H]2CN(S(=O)(=O)N(C)C)C3)s1`, the Percent Effect was -18.5%.

Consider `CC(=O)N1C[C@@H](c2ccsc2)[C@@H]2CN(Cc3ccccc3Cl)CC[C@@H]21`, for which the Percent Effect was 9.76%.

Take `CCC(CNC(=O)CNC(C)=O)Oc1cccc(F)c1` (centres undefined): the Percent Effect turned out to be -7.54%.

For `CC(C)OCc1ncn2c1CN(Cc1ccc(F)cc1)CCC2`, the Percent Effect was -26.5%.

As for `Cc1ccc2nc(C(=O)N(C)[C@@H]3CC[C@@H](N4CCCC4)[C@@H]3O)cn2c1`, the Percent Effect came to 61.6%.

For `CCNS(=O)(=O)c1ccc(C)c(C(=O)N(C)Cc2ccccc2C)c1`, the Percent Effect was -0.166%.

On to `Cc1cccc(CN2C(=O)CC[C@@H]3[C@H]2CCN3Cc2nccn2C)n1`, for which the Percent Effect was determined as -58.5%.

Turning to `Cc1nc(-c2ccc(Cl)s2)sc1C(=O)O`, the Percent Effect amounted to 11.9%.

On to `Cc1cc(CNC(=O)c2cnoc2C)c(C)o1`, for which the Percent Effect was 10.7%.

As for `C[C@H](NC(=O)c1cccc(CCC(C)(C)O)c1)C(N)=O`, the Percent Effect came out at 54%.

Turning to `CCC1(CC)Cc2ccccc2-c2nc(NCCO)[nH]c(=O)c21`, the Percent Effect is -180%.

With `CN1CCS(=O)(=O)[C@@H]2CCN(C(=O)c3ccccc3)CC[C@@H]21`, the Percent Effect was -9.08%.

As for `CN1C[C@@H]2CN(C(=O)C3CC=CC3)C[C@@H]2C1=O`, the Percent Effect was -9.96%.

In the case of `CCOc1ccc(-c2ccc3c(c2)OCO3)cc1C(N)=O`, the Percent Effect is -15.1%.

Regarding `Cc1cc(CN2C[C@@H]3COC[C@H](C(=O)N4CCCCO4)[C@@H]3C2)oc1C`, the Percent Effect was -10.7%.

`O=C1CC(c2cccc(Cl)c2)c2snc(C(=O)O)c2N1` (centres undefined): the Percent Effect was -0.952%.

Turning to `Cc1cnc(CNC(=O)[C@@]23CCO[C@@H]2CCN(c2ncccn2)C3)cn1`, the Percent Effect is -4.01%.

For `Cn1nc(-c2ccccc2)cc1[C@H]1CN2CC[C@H]1C[C@@H]2CNS(C)(=O)=O`, the Percent Effect was -32.5%.

In the case of `COc1cccc(N2CCN(CC(O)c3ccc(C)cc3)CC2)c1` (centres undefined), the Percent Effect is -26.6%.

Take `CCOC(=O)[C@@H]1[C@@H](c2ccccc2)CN2CCN(C(=O)C3CC3)C[C@H]12`: the Percent Effect was -34.9%.

With `Cc1cccc(OC2CCN(c3nccnc3C#N)CC2)n1`, the Percent Effect turned out to be 85.3%.

With `Cc1cnc(N2CCC3(CCN(CC4CCCC4)C3=O)CC2)nc1`, the Percent Effect was -3.7%.

On to `CCc1ccccc1CN1CCN(Cc2ncc[nH]2)[C@H]2CS(=O)(=O)C[C@H]21`, for which the Percent Effect is -16.6%.

Take `CN1CCc2ccc(NCc3cccs3)cc2C1=O`: the Percent Effect is 126%.

In the case of `CCS(=O)(=O)CCN1CCC(N(C)Cc2noc(C(C)C)n2)C1` (centres undefined), the Percent Effect is -4.58%.

`CN(C)C(=O)CO[C@@H]1CC[C@H]2[C@H]1OCCN2c1ncc(F)cn1`: the Percent Effect is -1.97%.

Turning to `Cn1cc(CN2CCO[C@@H]3CN(C4CCCC4)C[C@@H]3C2)cn1`, the Percent Effect turned out to be -3.52%.

As to `CCN1C(=O)CC[C@@H]2[C@H]1CCN2S(=O)(=O)c1cccs1`, the Percent Effect is -25.3%.

`O=C(c1cnn(-c2ccccc2)c1)N1CCN(c2cnccn2)CC1`: the Percent Effect worked out at -16.8%.

For `CC(C)CN1CCN(Cc2nc3c(s2)CCCC3)[C@H]2CS(=O)(=O)C[C@H]21`, the Percent Effect is 3.91%.

Regarding `Cc1nnc2n1CCN(C(=O)c1cc3cc(F)ccc3[nH]1)C2`, the Percent Effect is -0.338%.

Take `Cc1noc([C@@]23CCO[C@@H]2CCN(C(=O)c2ccsc2)C3)n1`: the Percent Effect was -23.9%.

On to `CCCOC(=O)N1CCc2cccc(S(=O)(=O)N3CCOCC3)c2C1`, for which the Percent Effect was -4.05%.

`COc1cccc(N2CCN(C(=O)C(O)c3ccccc3Cl)CC2=O)c1` (centres undefined): the Percent Effect was found to be 55.5%.

Turning to `O=C(Nc1cnc(N2CCOCC2)nc1)c1ccc(C(F)(F)F)cc1`, the Percent Effect came out at 106%.

In the case of `CNC(=O)c1cc2c(nc1NCC(C)C)CCN(CC1CC1)CC2`, the Percent Effect came out at 51.6%.

On to `c1ccc2c(c1)C(NC1CCCC1)CC21CCNCC1` (centres undefined), for which the Percent Effect came to -6.43%.

As for `COCC(=O)Nc1cnc(N2CCOCC2)nc1`, the Percent Effect came out at -16%.

Turning to `O[C@@]1(c2ccccn2)CC[C@H]2CN(Cc3cccc(Cl)c3Cl)C[C@H]21`, the Percent Effect was -48.7%.

In the case of `CN1CCN(Cc2nc3ccccc3[nH]2)[C@H]2CS(=O)(=O)C[C@H]21`, the Percent Effect is -21.3%.

Take `Cn1cc(CN2C[C@H](Oc3ncccc3F)[C@H]3OCCC[C@H]32)cn1`: the Percent Effect is 4.64%.

On to `CCOc1cc(F)ccc1NS(=O)(=O)c1cc(C)c(C(=O)O)s1`, for which the Percent Effect was 4.81%.

On to `Cc1ncc(CNCC(C)O)c2cc(C(=O)c3ccc(Br)cc3)oc12` (centres undefined), for which the Percent Effect was 53.8%.

Consider `Fc1ccc(CN2CCO[C@H]3[C@H](OCCN4CCCC4)CC[C@@H]32)cc1`, for which the Percent Effect was -7.44%.

For `CC(=O)N1CCC(c2cc(C(F)(F)F)nc3nccn23)CC1`, the Percent Effect came to 57.5%.

For the compound `COc1ccc(-c2cc(C[C@@H]3C[C@H](N(C)C)C3(C)C)no2)cc1`, the Percent Effect was 53.8%.

Take `Cc1ccc(CNC(=O)NCCCn2nc3ccccn3c2=O)s1`: the Percent Effect stood at 96.8%.

On to `CCOc1cccc(NS(=O)(=O)c2cc(C)c(C(=O)O)s2)c1`, for which the Percent Effect was 33.3%.

On to `O=C(O)c1c(-c2cncnc2)ncc2c1CCN(CC1CCOC1)C2` (centres undefined), for which the Percent Effect was -5.14%.
